# Only some compounds are listed: those with a hit (about 6.8% of all), similar ones and a draw of the others.
# Pf Dd2 inh – blocks growth of Plasmodium falciparum Dd2 parasites. P. falciparum Dd2 growth, SYBR Green, 72 h; hits give low values. 94,000 tested, 2.3% active. activity change, % at 10 µM; in the data active means activity change below about -80%; inconclusive means no clear call, values can overlap the other calls
# C diff HTS – C. difficile growth inhibition. 86,000 tested, 0.25% active. Clostridium difficile clinical isolate growth, OD600, 24 h; hits give low values. growth activity, negative = inhibition, % at 16 µg/mL (by protocol);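 active means mean growth activity at or below -80% and every replicate also at or below -80%; inconclusive means mean at or below -80% but some replicate above -80%; inactive means mean growth activity above -80%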
# T cruzi growth-1 – T. cruzi proliferation inhibition. 77,000 tested, 5.9% active. inhibition, % at 8.34 µM. T. cruzi beta-gal in NIH3T3, GalScreen luminescence, 90 h;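 active means mean inhibition above about 93%, with at least 55% of replicates each passing it, limit read from the data, passing the limit was not always enough; inconclusive means only one of those two conditions holds; inactive means neither condition holds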
# T cruzi growth-2 – blocks T. cruzi growth in NIH3T3 host cells. T. cruzi beta-gal in NIH3T3, GalScreen luminescence, 90 h. inhibition, % at 8.35 µM. 5,600 tested, 72% active. shares compounds with T cruzi growth-1;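 active means mean replicate inhibition above about 95% and at least 55% of replicates individually reaching it, limit read from the data; inconclusive means only one of the two criteria is met; inactive means neither criterion is met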
# T cruzi growth-3 – blocks T. cruzi growth in NIH3T3 host cells. shares compounds with T cruzi growth-1. 5,600 tested, 21% active. AID 651740. T. cruzi beta-gal in NIH3T3, GalScreen luminescence, 90 h. inhibition, % at 2.09 µM;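 active means mean inhibition above about 95%, with at least 55% of replicates also reaching it, limit read from the data; inconclusive means meets just one of the two conditions; inactive means meets neither condition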
# 3T3 cytotox – NIH/3T3 (mouse) viability loss | cytotoxicity (signal decrease), % at 8.35 µM | 5,600 tested, 14% active | NIH/3T3 viability, CellTiter-Glo ATP luminescence, 90 h | shares compounds with T cruzi growth-1;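 active means mean signal decrease across replicates above about 35% based on untreated-well scatter, with enough replicates individually passing, limit read from the data; inconclusive means no rule stated though some were filed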
# 3T3 cytotox 2 – cytotoxicity in mouse NIH/3T3 fibroblasts; shares compounds with T cruzi growth-1; NIH/3T3 viability, CellTiter-Glo ATP luminescence, 90 h; inhibition, % at 24.9 µM; 5,600 tested, 56% active; AID 651744;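 active means mean loss of cell viability signal at or above a set limit, and enough replicates individually reaching it; inconclusive means meets only the mean limit or only the replicate share; inactive means meets neither condition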
# Hits are given with their value; i = inactive; ? = inconclusive; nt = no result shown; ! = a repeat was not active.
SMILES,Pf Dd2 inh,C diff HTS,T cruzi growth-1,T cruzi growth-2,T cruzi growth-3,3T3 cytotox,3T3 cytotox 2
COc1ccc(C#Cc2ccc3c(c2)O[C@H](CN(C)C(=O)NC2CCCCC2)[C@H](C)CN([C@@H](C)CO)S3(=O)=O)cc1,i,i,?,102.0,i,i,i
C/C=C/c1ccc2c(c1)O[C@@H](CN(C)Cc1cccnc1)[C@@H](C)CN([C@H](C)CO)S2(=O)=O,i,i,i,nt,nt,nt,nt
C[C@@H]1CN([C@@H](C)CO)C(=O)Cc2cc(NC(=O)C3CC3)ccc2O[C@H]1CN(C)Cc1ccccc1,i,i,i,nt,nt,nt,nt
CCCNC(=O)N(C)C[C@@H]1Oc2cc(-c3ccc(C)cc3)ccc2S(=O)(=O)N([C@@H](C)CO)C[C@H]1C,i,i,i,nt,nt,nt,nt
C[C@@H]1CCCCO[C@@H](CN(C)C(=O)Nc2ccccc2)[C@H](C)CN([C@@H](C)CO)C(=O)c2cc(NC(=O)CCCN(C)C)ccc2O1,i,i,i,nt,nt,nt,nt
O=C(C[C@H]1CC[C@@H]2[C@H](COC[C@H](O)CN2Cc2ccc3c(c2)OCO3)O1)Nc1ccc(-c2ccccc2)cc1,i,i,111.6,106.1,i,i,50.4
CO[C@@H]1CN(C)C(=O)c2cc(NS(=O)(=O)Cc3ccccc3)ccc2OC[C@@H](C)N(Cc2cccnc2)C[C@H]1C,i,nt,i,nt,nt,nt,nt
C[C@@H]1CCCCO[C@H](CN(C)C(=O)Nc2ccc(F)cc2)[C@H](C)CN([C@@H](C)CO)C(=O)c2cc(NC(=O)Nc3ccc(C(F)(F)F)cc3)ccc2O1,i,i,97.1,102.2,115.0,i,i
C[C@H]1CCCCO[C@H](CN(C)C(=O)Nc2ccc(F)cc2)[C@@H](C)CN([C@@H](C)CO)C(=O)c2cc(NC(=O)Nc3cccc4ccccc34)ccc2O1,i,i,116.7,112.6,i,i,i
COc1ccccc1NC(=O)N1CCCCN2[C@@H](CO)[C@H](c3ccc(C#Cc4ccccc4)cc3)[C@@H]2C1,?,i,112,i,108,118,104
COc1ccc(CNC(=O)C[C@@H]2C[C@H]3c4cc(NC(=O)C5CCC5)ccc4O[C@H]3[C@H](CO)O2)cc1,i,i,176.7,?,i,i,i
Cc1ccc(S(=O)(=O)N(C)C[C@@H]2OCCCC[C@H](C)Oc3ccc(NC(=O)NC(C)C)cc3C(=O)N([C@@H](C)CO)C[C@@H]2C)cc1,i,i,i,nt,nt,nt,nt
O=C(c1ccncc1)N1CC(=O)N2[C@@H](CO)[C@H](c3ccc(/C=C/c4ccccc4)cc3)[C@@H]2C1,i,i,nt,nt,nt,nt,nt
Cc1ccc(S(=O)(=O)N[C@@H]2CC[C@H](CCn3cc(C(C)C)nn3)O[C@@H]2CO)cc1,i,i,i,nt,nt,nt,nt
C[C@@H]1CN([C@@H](C)CO)S(=O)(=O)c2ccc(C#CCN(C)C)cc2O[C@H]1CN(C)C(=O)c1ccccc1F,i,i,101,109,i,i,i
COc1ccc(C#Cc2ccc3c(c2)O[C@H](CN(C)C(=O)NC2CCCCC2)[C@@H](C)CN([C@@H](C)CO)S3(=O)=O)cc1,i,i,?,108.8,107.4,i,64.3
CCCC#Cc1ccc2c(c1)[C@H]1[C@H](CCN1S(=O)(=O)c1cn(C)cn1)[C@H](CO)N2,i,i,nt,nt,nt,nt,nt
CC(C)NC(=O)N1CCCCN2[C@H](CO)[C@H](c3ccc(C#Cc4ccccc4F)cc3)[C@@H]2C1,i,i,95.7,109.6,i,41.6,77.1
COc1ccc2c3c([nH]c2c1)[C@@H](CO)N(Cc1ccccc1F)CC31CCN(C)CC1,i,i,nt,nt,nt,nt,nt
C[C@@H]1CCCCO[C@@H](CN(C)Cc2ccc(Cl)c(Cl)c2)[C@@H](C)CN([C@@H](C)CO)C(=O)c2cc(NC(=O)Nc3ccc4c(c3)OCO4)ccc2O1,i,i,i,nt,nt,nt,nt
CN(C)C(=O)C[C@@H]1CC[C@H](NS(=O)(=O)c2ccccc2)[C@H](CO)O1,i,nt,i,nt,nt,nt,nt
COc1ccccc1C#Cc1ccc([C@@H]2[C@@H](CO)N3CCCCN(C(=O)C4CCC4)C[C@H]23)cc1,i,i,i,nt,nt,nt,nt
C[C@H](CO)N1C[C@H](C)[C@@H](CN(C)C(=O)Nc2ccc(C(F)(F)F)cc2)OCCCC[C@H](C)Oc2ccc(NC(=O)NC3CCCCC3)cc2C1=O,i,i,112.8,104.9,105.0,i,i
C[C@H](CO)N1C[C@H](C)[C@@H](CN(C)C(=O)c2ccccc2)OCCCC[C@H](C)Oc2ccc(NS(=O)(=O)c3cccs3)cc2C1=O,i,i,i,nt,nt,nt,nt
C[C@@H]1CN([C@@H](C)CO)C(=O)c2cc(NC(=O)Nc3ccc(C(F)(F)F)cc3)ccc2O[C@@H](C)CCCCO[C@H]1CN(C)Cc1ccc(C(=O)O)cc1,i,i,i,nt,nt,nt,nt
SMILES,Pf Dd2 inh,C diff HTS,T cruzi growth-1,T cruzi growth-2,T cruzi growth-3,3T3 cytotox,3T3 cytotox 2
C[C@H](CO)N1C[C@H](C)[C@@H](CN(C)C(=O)Cc2ccncc2)Oc2cc(C3=CCCCC3)ccc2S1(=O)=O,i,i,i,nt,nt,nt,nt
O=C(C[C@H]1CC[C@H]2[C@@H](COC[C@H](O)CN2Cc2ccc3c(c2)OCO3)O1)Nc1ccc(-c2ccccc2)cc1,i,i,104.3,97.9,i,i,56.9
COc1ccc(NC(=O)N(C)C[C@@H]2Oc3c(cccc3N(C)C)C(=O)N([C@H](C)CO)C[C@@H]2C)cc1,i,i,i,nt,nt,nt,nt
C[C@H](CO)N1C[C@H](C)[C@@H](CN(C)C(=O)Nc2ccccc2)Oc2c(NC(=O)c3cnccn3)cccc2C1=O,i,i,i,nt,nt,nt,nt
C[C@@H]1CN([C@@H](C)CO)C(=O)c2cc(NC(=O)Nc3ccc(F)cc3)ccc2O[C@H]1CN(C)C(=O)Nc1ccccc1,i,i,i,nt,nt,nt,nt
C[C@H]1CN([C@@H](C)CO)C(=O)Cc2cc(NC(=O)C3CC3)ccc2O[C@H]1CN(C)S(=O)(=O)c1ccccc1,i,i,i,nt,nt,nt,nt
C[C@@H]1CN([C@@H](C)CO)C(=O)c2cc(NC(=O)CCCN(C)C)ccc2O[C@@H]1CN(C)Cc1ccccc1,i,i,i,nt,nt,nt,nt
C[C@@H]1CN([C@@H](C)CO)C(=O)c2cc(N(C)C)ccc2O[C@@H](C)CCCCO[C@H]1CN(C)Cc1ccc2c(c1)OCO2,i,i,105.4!,i,i,i,i
COc1ccc2c3c([nH]c2c1)[C@H](CO)N(C(=O)CN(C)C)CC31CCN(CC2CCCC2)CC1,i,i,nt,nt,nt,nt,nt
C[C@@H]1CN([C@@H](C)CO)S(=O)(=O)c2ccc(-c3cccc(F)c3)cc2O[C@H]1CN(C)C,nt,i,i,nt,nt,nt,nt
CC(C)CC#Cc1ccc2c(c1)O[C@H](CN(C)C(=O)C1CCC1)[C@H](C)CN([C@H](C)CO)S2(=O)=O,i,i,i,nt,nt,nt,nt
COc1cccc(S(=O)(=O)N(C)C[C@@H]2Oc3ncc(-c4cccc(C(=O)N(C)C)c4)cc3C(=O)N([C@@H](C)CO)C[C@H]2C)c1,i,i,i,nt,nt,nt,nt

# Source: PubChem
